One test deals with Tov112D. As to the kind of experiment: Primary qHTS to identify gynecologic anti-cancer compounds using libraries of approved drugs and bioactive compounds (AID 1345084). Also: nearly all actives have a fitted effect of over 55% in size. Also: potency is read from the fitted curve at half-maximal effect. The settings on record: Gynecologic cancer cell panel viability, ATPlite luminescence, 48 h; series mostly up to 57.5 µM. The method, boiled down:
(§1)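 Luminescence from the ATPlite ATP-monitoring reagent indicates viable cell number; lower signal means cytotoxicity. Cells received compound 16 h after seeding and were exposed for 48 h across five concentrations.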
Background: Quantitative high-throughput screening tests each substance at several concentrations.

Another test deals with SKOV3. The test is described as above. The settings on record: Gynecologic cancer cell panel viability, ATPlite luminescence, 48 h; series mostly up to 57.5 µM. The essentials: as §1
Another test has as its system Tov-21-G. Described as above. The settings on record: Gynecologic cancer cell panel viability, ATPlite luminescence, 48 h; series mostly up to 57.5 µM. The essentials:
as §1
In general terms: ATP-based viability assays read luminescence as a measure of living cells.

A further test concerns astro. In words: Drug repurposing screens with cells derived from glioblastoma tumor samples (AID 1345199). Also: nearly all actives have a fitted effect of over 40% in size. Also: potency is read from the fitted curve at half-maximal effect. As to activity, negative = cell killing: % is scaled to controls: 0 for no effect and ±100 for the full control effect. The settings on record: viability, ATP luminescence, 48 h; series mostly up to 45.9 µM. The method, boiled down: (§2)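 Four patient lines of CD133+ GBM neurospheres were screened at several concentrations; hits were retested in those lines plus three slower-growing GBM lines, using 48-hour treatment and ATP-based viability.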

For test [1], the target named is Nuclear receptor subfamily 1 group I member 2 (Rattus norvegicus) (UniProt Q9R1A7). In words: qHTS assay for small molecule activators of the rat pregnane X receptor (rPXR) signaling pathway (AID 651751; call rule not given here; also: 0% is about no effect). The settings on record: rPXR reporter cells, luciferase (One-Glo), 24 h.
Chain of Nuclear receptor subfamily 1 group I member 2 (Rattus norvegicus) (Q9R1A7 whole entry, looked up): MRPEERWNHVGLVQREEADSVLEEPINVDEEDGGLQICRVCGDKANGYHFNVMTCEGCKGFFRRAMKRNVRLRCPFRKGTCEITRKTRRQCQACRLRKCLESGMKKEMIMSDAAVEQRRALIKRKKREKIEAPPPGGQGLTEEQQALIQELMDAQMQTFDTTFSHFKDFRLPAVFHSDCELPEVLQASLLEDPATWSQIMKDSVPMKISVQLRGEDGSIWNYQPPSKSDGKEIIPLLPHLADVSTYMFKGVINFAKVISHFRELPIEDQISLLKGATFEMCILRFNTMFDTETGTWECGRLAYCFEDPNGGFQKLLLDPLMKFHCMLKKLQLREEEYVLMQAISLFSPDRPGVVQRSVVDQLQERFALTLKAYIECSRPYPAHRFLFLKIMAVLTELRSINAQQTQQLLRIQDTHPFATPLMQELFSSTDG
Test [2] can be described thus: Drug repurposing screens with cells derived from glioblastoma tumor samples (AID 1345199). Also: nearly all actives have a fitted effect of over 40% in size. Also: potency is read from the fitted curve at half-maximal effect. As to activity, negative = cell killing: % is scaled to controls: 0 for no effect and ±100 for the full control effect. The settings on record: GBM patient neurospheres viability, ATP luminescence, 48 h. The method, boiled down:
as §2

A short description of test [3]: qHTS assay for small molecule activators of the human pregnane X receptor (PXR) signaling pathway (AID 720659; call rule not given here; also: 0% is about no effect).
The mark [4] stands for this setting: at 45.9 µM (top of the series), tumour line B.
[5] abbreviates: at 99.2 µM (top of the series), tumour line C.
The mark [6] stands for this setting: at 91.6 µM (top of the series), tumour line B.

Each structure is given as a SMILES string. Several values for one entry are separate records, joined by “and”; a condition that tells them apart may be missing. Equal values may be shown once. Values without a mark were called inactive. Results filed as inconclusive are left out. Activity calls are given as the source filed them. Unless noted, calls follow the shape of the dose curve; as a rule, active = well fitted curve in the direction sought with a large enough effect; inconclusive = small, poorly fitted or top-dose-only effect, or another doubt; inactive = no such curve, though single readings can be large; an effect the other way counts as inactive or inconclusive.

Consider `O=c1[nH]sc2cc(Cl)ccc12`, for which the Potency result in the test on Tov112D was “inactive”.
As to `COc1ccc(-n2nc(CCC(=O)N(C)O)cc2-c2ccc(Cl)cc2)cc1`, the Potency with SKOV3 is 31.6 µM (active). Besides, the Potency entry with Tov112D is “inactive”.
On to `CO[C@@H]1[C@@H](OC)[C@H](C)[C@@](O)(CC(=O)O)O[C@H]1[C@H](C)[C@H]1O[C@@]2(CC[C@@](C)([C@H]3CC[C@@](C)([C@@H]4O[C@@H]([C@H]5O[C@](C)(O)[C@H](C)C[C@@H]5C)C[C@@H]4OC4C[C@H](OC)[C@@H](OC)[C@H](C)O4)O3)O2)C[C@H](O)[C@H]1C` (stereo not given in full), for which the Potency in the test on Tov-21-G is 11.2 µM (active); in the test on Tov112D it was 11.2 µM (active); with astro, 1.58 µM (active).
Take `CCOC(=O)N1CCC(Nc2ccc(Cl)cc2N)CC1`: the Potency result with SKOV3, in the test on Tov-21-G and with Tov112D was “inactive” each time.
For `CC(C)(C)c1ccc(O)c(O)c1`, the Potency in the test on SKOV3 was 31.6 µM (active). Further, the Potency entry in the test with astro is “inactive”. Moreover, the max response in test [1] was -0.177% and 2.15%.
As for `O=C(Nc1ccc(S(=O)(=O)N2CCOCC2)cc1)c1cc(Cl)ccc1NS(=O)(=O)c1ccc(Cl)s1`, the Potency entry in the test with SKOV3, in the test on Tov-21-G and with Tov112D was “inactive” each time. In addition, in test [2] (setting [4]), the activity, negative = cell killing is -15.3%. Besides, the Potency in test [2] (tumour line A) is 6.31 µM (active); in test [2] (tumour line C) it was 25.9 µM (active); in test [2] (tumour line D), 15.8 µM (active); in the test on astro, 31.6 µM (active).
Take `O=[N+]([O-])c1ccc(O)c2ncccc12`: the Potency with Tov112D is 28.2 µM (active); in the test on astro it was 3.55 µM (active).
With `O=C(CCC1CCN(Cc2ccccc2)CC1)c1ccc2c(c1)NCCCC2`, the Potency entry in the test with Tov-21-G and in the test on Tov112D was “inactive” each time.
On to `Nc1ccc(C(=O)OCC(O)CO)cc1` (stereo not given), for which the Potency entry with SKOV3, in the test with Tov-21-G and in the test with Tov112D was “inactive” in each case.
Consider `CN1CCC(Nc2ncc3ncnc(Nc4ccc(F)c(Cl)c4)c3n2)CC1`, for which the Potency result in the test with Tov-21-G and in the test with Tov112D was “inactive” in each case. Also, in the test with astro, the Potency was 17.8 µM (active).
On to `COc1c(C)c2c(c(O)c1C/C=C(\C)CCC(=O)OCCN1CCOCC1)C(=O)OC2`, for which, in the test on Tov-21-G, the Potency was 2 µM (active).
For `CCCCCCCCCCCCCCCC[n+]1ccccc1`, the Potency was 31.6 µM (active) in the test on Tov-21-G and 3.16 µM (active) in the test with astro. Further, the compound was called inactive in test [3].
Turning to `Cc1c(C)c2c(c(C)c1OC(=O)CCC(=O)OCCO)CC[C@@](C)(CCC[C@H](C)CCC[C@H](C)CCCC(C)C)O2`, the Potency with astro is 12.6 µM (active).
Consider `CC[N+]1(CC)CCC(=C(c2ccccc2)c2ccccc2)C1C` (stereo not given), for which the Potency result in the test with Tov-21-G, in the test with Tov112D and in the test on astro was “inactive” throughout.
For the compound `Nc1cccc2c(N)cccc12`, in test [2] (setting [5]), the activity, negative = cell killing was -15.4%. Also, in test [2] (tumour line A), the Potency was 15.8 µM (active). Besides, in the test on astro, the Potency entry was “inactive”. The max response in test [1] was -7.42% and 6.55%.
With `CN(C)c1cc2c(Nc3ccc4c(cnn4Cc4ccccc4)c3)ncnc2cn1`, the Potency entry with SKOV3, in the test with Tov-21-G and in the test with Tov112D was “inactive” each time.
Consider `CC[C@@]1(O)C(=O)OCc2c1cc1n(c2=O)Cc2c-1nc1ccccc1c2/C=N/OC(C)(C)C`, for which the Potency in the test with Tov-21-G was 1.41 µM (active).
Regarding `CCCCCOc1ccccc1/C(=C\SC)n1ccnc1`, the Potency result with Tov-21-G and with Tov112D was “inactive” throughout.
`O=C(Nc1ccc(Cl)cc1)Nc1ccc(Cl)c(Cl)c1`: the Potency result in the test with Tov-21-G was “inactive”. In addition, the max response in test [1] was -12.4%. Further, in test [3], the outcome was inactive.
As to `CN1N=C(C(N)=O)CCC1=O`, the Potency result in the test with Tov-21-G and in the test with Tov112D was “inactive” each time.
For the compound `O=C1NCCN1CCN1CCC(c2cn(-c3ccc(F)cc3)c3ccc(Cl)cc23)CC1`, the figures for the Potency with SKOV3 and in the test with astro were 28.2 µM (active) and 17.8 µM (active), respectively.
For the compound `CCCC(=O)c1cc(O)c(O)cc1O`, the Potency result in the test on Tov-21-G and with Tov112D was “inactive” in each case. The activity, negative = cell killing in test [2] (setting [6]) is -19.8%; in test [2] (setting [5]), -23.6%. Moreover, the max response in test [1] was -4.26%. In addition, the call in test [3] was inactive.
For the compound `C[C@H](N)C(=O)N[C@@H](C)C(=O)NC1[C@H]2CN(c3nc4c(cc3F)c(=O)c(C(=O)O)cn4-c3ccc(F)cc3F)C[C@@H]12` (stereo not given in full), the Potency result in the test with SKOV3, in the test with Tov-21-G and in the test with Tov112D was “inactive” each time.
Regarding `OCc1c[nH]c2ccccc12`, in test [1], the max response is 0.925%. Moreover, in test [3], the outcome was inactive.
With `Cc1cc(OCCOCC[N+](C)(C)Cc2ccccc2)ccc1C(C)(C)CC(C)(C)C`, the Potency entry with Tov-21-G was “inactive”. For the same compound, the Potency in the test with astro is 15.8 µM (active).
Consider `CCOC(=O)c1ccc(O)c(O)c1`, for which the Potency entry in the test with Tov-21-G and in the test with Tov112D was “inactive” throughout.
In the case of `CC(C)C[C@H](NC(=O)CNC(=O)[C@H](Cc1ccc(O)cc1)NC(=O)[C@H](CO)NC(=O)[C@H](Cc1c[nH]c2ccccc12)NC(=O)[C@H](Cc1cnc[nH]1)NC(=O)[C@@H]1CCC(=O)N1)C(=O)N[C@@H](CCCN=C(N)N)C(=O)N1CCC[C@H]1C(=O)NCC(N)=O` (stereo in doubt), the activity, negative = cell killing in test [2] (setting [4]) is -6.26%; in test [2] (at 45.9 µM (top of the series), tumour line D) it was 6.77%; in test [2] (at 46 µM (top of the series), tumour line A), -26%; in test [2] (at 46.1 µM (top of the series), tumour line C), -6.29%. The Potency entry with astro was “inactive”.
Regarding `CC[N+](CC)(CC)CCOC(=O)C(C1CCCC1)C1CCCC1`, the Potency entry in the test on SKOV3, in the test with Tov-21-G, in the test on Tov112D and with astro was “inactive” each time.
On to `CC(C)C(C)(C)C(C)(C)C(C)(C)S`, for which the Potency entry in the test on Tov-21-G, with Tov112D and in the test with astro was “inactive” in each case. The activity, negative = cell killing in test [2] (setting [6]) is -9.39%; in test [2] (at 91.6 µM (top of the series), tumour line D), -2.43%; in test [2] (setting [5]) it was -11.4%. In test [2] (tumour line A), the Potency is 28.2 µM (active). The max response in test [1] is -1.2% and -1.45%. In test [3], the compound was called inactive.
On to `CC(C)=CCC/C(C)=C/CC/C(C)=C/C(=O)OCC(=O)[C@@]1(O)CC[C@H]2[C@@H]3CCC4=CC(=O)C=C[C@]4(C)[C@H]3[C@@H](O)C[C@@]21C`, for which the Potency result in the test with Tov-21-G is “inactive”.
Consider `NC(=O)NC1N=C([O][Al])NC1=O` (stereo not given), for which the Potency result in the test with SKOV3, with Tov-21-G and in the test on Tov112D was “inactive” in each case.
In the case of `Oc1ccc(CCNCCCCCCNCCc2ccccc2)cc1O`, in test [2] (setting [4]), the activity, negative = cell killing is -20.6%. Further, the Potency in test [2] (tumour line A) is 17.8 µM (active). For the same compound, the Potency result in the test with astro was “inactive”.

(Values after PubChem BioAssay (NCATS).)
